Screens as filed in PubChem.
TDP1 block – inhibitors of human tyrosyl-DNA phosphodiesterase TDP1; 350,000 tested, 0.28% active; Potency, µM (titrated, usually from 130 µM), without a hit: at the top dose activity change, negative = inhibition, actives largely listed as inhibitors; AID 485290; Q9NUW8; recombinant TDP1, AlphaScreen DNA substrate cleavage; note: % is set by controls: 0 for no effect and ±100 for the full control effect; nearly all actives have a fitted effect of over 40% in size
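Signal: AlphaScreen proximity between streptavidin donor and anti-FITC acceptor beads on intact substrate. Reaction: Tdp1 1 nM, substrate 15 nM final, 5 min RT after 15 min compound preincubation.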
TDP1 cell noCPT – qHTS for Inhibitors of human tyrosyl-DNA phosphodiesterase 1 (TDP1): qHTS in cells in absence of CPT; DT40 Tdp1-/- hTDP1 cells, no CPT, ATP luminescence, 48 h; Potency, µM (series often up to 46.2 µM), inactives show top-dose activity change, negative = growth inhibition, usual class: inhibitors; 420,000 tested, 15% active; AID 686978, 2013; note: % is set by controls: 0 for no effect and ±100 for the full control effect; nearly all actives have a fitted effect of over 55% in size
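Compound effects on proliferation are scored in DT40 Tdp1-/-;hTDP1 cells in the absence of CPT. ATP levels (CellTiter-Glo luminescence) are recorded after a ≥48 hr, 37 °C incubation.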
ClpP mod – qHTS Assay for Activators of ClpP; ATP-dependent Clp protease proteolytic subunit (Bacillus subtilis (strain 168)), P80244; 340,000 tested, 1.9% active; Potency, µM (doses to about 57.5 µM), for the others: top-dose activity change, negative = active; purified B. subtilis ClpP, FRET peptide cleavage, 20 min; active = well fitted falling curve with a large enough effect; inconclusive = small, poorly fitted or top-dose-only effect; inactive = no such curve, though single readings can be large or run the other way; note: the source files actives as falling curves though it sought activators and does not explain the sign; nearly all actives have a fitted effect of over 65% in size
Target sequence (P80244 whole entry, looked up): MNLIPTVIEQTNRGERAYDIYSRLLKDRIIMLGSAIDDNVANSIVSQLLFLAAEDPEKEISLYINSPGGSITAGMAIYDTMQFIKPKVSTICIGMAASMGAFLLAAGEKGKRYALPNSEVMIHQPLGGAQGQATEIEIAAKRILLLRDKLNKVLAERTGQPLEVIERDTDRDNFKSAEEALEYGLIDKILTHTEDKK
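FRET quenching reversal measured ClpP activation: 10 microg/mL B. subtilis ClpP at pH 8 with the FRET-FV decapeptide, read at 430 nm after 320 nm excitation. The 20-min minus 0-min signal was scaled between DMSO/no-enzyme wells and ADEP (5.8 microM final).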
DT40 TDP1 CPT – growth inhibition of DT40 Tdp1-/-;hTDP1 cells with camptothecin (screen for TDP1 inhibitors); chicken DT40 Tdp1-/-;hTDP1 cells + 20 nM CPT, ATP luminescence, 48 h; Potency, µM (series often up to 46.2 µM), inactives show at the highest dose activity change, negative = growth inhibition, actives largely listed as inhibitors; 420,000 tested, 12% active; AID 686979; note: % is set by controls: 0 for no effect and ±100 for the full control effect; nearly all actives have a fitted effect of over 55% in size
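Chicken DT40 Tdp1-/- cells complemented with human TDP1, 400 cells/well, exposed to compounds plus 20 nM camptothecin for at least 48 h at 37 C; viability read as ATP content by CellTiter-Glo luminescence.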
* hit, by the source's call; ? = inconclusive; . = not tested or not shown; [ ] = another dose, or the depositor's remark. Most compounds without a hit are left out; they make up all but 17% or so of the library. Unless noted, calls come from the whole dose curve; as a rule, active = well fitted curve in the direction sought with a large enough effect; inconclusive = small, poorly fitted or top-dose-only effect, or another doubt; inactive = no such curve, though single readings can be large; an effect the other way counts as inactive or inconclusive. Potency is the fitted concentration of half-maximal effect.

SMILES | TDP1 block | TDP1 cell noCPT | ClpP mod | DT40 TDP1 CPT
CCCCC[C@H](C)N1C[C@H](COCc2ccccc2)Oc2cc(N3CCC[C@H]3C(N)=O)ccc2S1(=O)=O | . | ? | -4.8% | ?
CCOc1ccc(-n2nc(CO)c(C(=O)NCc3cccnc3)n2)cc1 | 9.3% | ? | 6.31µM* | ?
CCOC(=O)C1=C(COC(=O)C2CC(=O)N(c3ccccc3F)C2)NC(=O)NC1C (stereo unspecified) | -16.4% | 0.3% | 0.1% | 8.7%
COc1ccccc1N1CCN(c2ncc(C(=O)N3CCN(c4cccc(Cl)c4)CC3)c3ccccc23)CC1 | 1.2% | 2.59µM* | . | 2.59µM*
CCN(C(=O)CSc1ncc2c(n1)-c1cc(Cl)ccc1N(Cc1ccccc1)S2(=O)=O)c1cccc(C)c1 | 2.6% | 16.4µM* | -6.5% | ?
Cn1c(N)c(C(=O)COC(=O)C2(c3ccc(F)cc3)CCCC2)c(=O)n(C)c1=O | 1.1% | 18.4µM* | 0.8% | ?
CCCN(CCC)CC(O)Cn1cc(/C=C/C(=O)c2ccc(Br)cc2)c2ccccc21 (stereo unspecified) | 0.0% | 4.61µM* | -0.2% | 3.26µM*
Cc1ccc(N2CCN(CC(O)COc3ccccc3)CC2)cc1 (stereo unspecified) | 3.4% | 4.9% | . | 25.1%
COc1cnc(-c2ccccn2)nc1Oc1cccc(Cl)c1 | 10.5% | 8.2µM* | -1.2% | 18.4µM*
C(=Nc1ccc(/C=C/c2ccnc3ccccc23)cc1)c1cccs1 | . | 12.6µM* | -2.8% | ?
CC(=O)c1cccc(CN2CCC(n3nccc3NC(=O)c3ccc4c(c3)OCO4)CC2)c1 | 4.0% | 2.9% | -2.6% | -5.4%
COc1ccc2cc(C(c3nnnn3C3CCCC3)N3CCc4ccccc4C3)c(=O)[nH]c2c1 (stereo unspecified) | 0.0% | 18.4µM* | -23.6% | ?
Clc1ccc2c(c1)-c1[nH]ncc1CS2 | 1.2% | -7.9% | . | -3.8%
O=C(COC(=O)CCc1c[nH]c2ccccc12)NC(c1ccccc1)c1ccccc1 | 7.9% | ? | -0.5% | -22.0%
CC1(C(=O)Nc2ccccc2)Cc2c(-c3ccc4c(c3)OCO4)ccnc2O1 (stereo unspecified) | . | -13.4% | 5.1% | ?
Cc1ccc(-c2cc(C(=O)N/N=C/c3ccc([N+](=O)[O-])o3)c3ccccc3n2)o1 | -12.2% | 13µM* | -3.1% | 18.4µM*
COc1ccc(CCNC(=O)c2ccccc2C(=O)NCCc2ccc(OC)cc2)cc1 | . | -10.6% | 0.9% | -8.6%
COC(=O)c1cc(NC(=O)c2ccccc2)c(=O)oc1C | -3.5% | -17.1% | . | 8.2%
COC(=O)C(CCSC)NC(=O)c1cn(-c2ccc(OC)cc2)c(=O)c2ccccc12 (stereo unspecified) | . | 18.0% | -6.8% | -4.3%
CCc1cccc(CC)c1NC(=O)C(Cc1ccccc1)NS(=O)(=O)c1cccc2nsnc12 (stereo unspecified) | 4.7% | ? | -6.6% | ?
CCN(CC)c1ccc(C2C(C(N)=O)=C(C)Nc3ncnn32)cc1 (stereo unspecified) | -0.6% | -20.5% | -5.2% | -2.1%
Cc1cccc(/C=N/n2c(-c3cc(-c4ccccc4)n[nH]3)n[nH]c2=S)c1 | 5.4% | ? | 25.1µM* | 16.4µM*
Nc1ccc(CSc2ccc(Cl)cc2)cc1 | 0.5% | -1.9% | . | 15.1%
C[C@H](NC(=O)N1CCn2c1nc1ccccc12)C(=O)N1CCCCC1 | 1.3% | ? | -0.1% | 16.4µM*
CCN1N=C(c2ccccc2)Cn2c1nc1ccccc12 | 3.0% | 16.4µM* | 14.1µM* | ?
SMILES | TDP1 block | TDP1 cell noCPT | ClpP mod | DT40 TDP1 CPT
Cc1cc(C)c(S(=O)(=O)Nc2ccc(-c3ccc(N4CCCCCC4)nn3)cc2)c(C)c1 | 7.7% | ? | -10.9% | ?
CCOC(=O)C1(Cc2ccccc2)CCN(Cc2ccon2)CC1 | -2.8% | -23.3% | . | -25.6%
Cc1cc(/C=C(\C#N)C(=O)OCC(=O)Nc2ccc(OC(F)F)cc2)c(C)n1CC(C)C | 0.0% | ? | -2.0% | ?
Nc1ccc(S(=O)(=O)c2ccc(N3CCOCC3)c(N)c2)cc1 | . | 20.6µM* | -15.5% | -22.6%
O=C(Cn1ncc2c(Cl)cccc21)NCc1cccc(Br)c1 | 8.6% | -25.0% | -8.1% | ?
Cc1ccc(C(=O)Nc2ccc(-c3nc4ccccc4s3)c(O)c2)c(C)c1 | 3.3% | ? | 0.5% | 10.3µM*
Cc1ccc(CCNC(=O)c2coc3nc4ccccc4nc23)cc1 | 7.6% | 29.1µM* | ? | ?
CCOc1cccc(C(=O)Nc2nc(-c3ccc(S(=O)(=O)N4CCOCC4)cc3)cs2)c1 | -3.3% | ? | ? | ?
O=C(NCCc1ccccc1)c1cc(-c2ccncc2)nc2ccc(S(=O)(=O)N3CCOCC3)cc12 | 0.3% | -27.8% | 1.1% | -7.0%
O=C1N=C(N2CCOCC2)SC1=Cc1ccco1 | . | -19.4% | . | 3.6%
COc1ccc(Cl)cc1CC1(C)C(=O)Nc2c(Cl)cccc21 (stereo unspecified) | . | 23.1µM* | -3.7% | ?
Cc1cc2nc(-c3cccc(NC(=O)CSc4ccc(Cl)cc4)c3)oc2cc1C | 5.8% | ? | ? | 16.4µM*
CC(C)N(C(=O)[C@H]1C[C@H](CC(=O)NCC23CC4CC(CC(C4)C2)C3)C(=O)N2CCc3c([nH]c4cc(CCC(=O)N(C)C)ccc34)[C@]12C)C(C)C | 3.2%[56.1 µM] | 7.31µM* | -4.9% | 6.51µM*
COc1ccc(/C=C2/CCC(CN3CCOCC3)C2=O)cc1 (stereo unspecified) | . | 1.16µM* | -1.5% | 1.16µM*
COCCN=C1N[C@@H](c2cccc(C(F)(F)F)c2)C(C(=O)OC)=C(C)N1Cc1ccccc1 | . | 10.3µM* | -2.0% | 13µM*
COC(=O)N/N=C/c1ccc(-c2cc(Cl)cc(Cl)c2)o1 | 5.3% | -1.9% | -22.1% | 5.0%
CCOC(=O)CC(NC(=O)c1cc2c(=O)n3cccc(C)c3nc2s1)c1ccc(OCC(C)C)c(OC)c1 (stereo unspecified) | 0.9% | -1.8% | -12.5% | -2.7%
Cc1c(Cl)cccc1NC(=O)CC(c1cccs1)N1Cc2ccccc2C1=O (stereo unspecified) | 5.6% | ? | -1.5% | 16.4µM*
